From PubChem BioAssay
Shown is part of a subset that was picked to be rich in hits.
miR122 inh: activators of miR-122 sensor in Huh7 cells. Huh7 psiCHECK-miR122 Renilla luciferase sensor, 48 h. activation, % at 12.5 µM. hit rate 0.14% among 340,000;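 active = mean activation of 30% or more, with every replicate also reaching 30%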;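 note: 0% = median of neutral control wells and 100% = median of positive control wells; higher luciferase signal means stronger suppression of miR-122 activity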
* marks the source's active call; other numbers are inactive results.

SMILES	miR122 inh
C[C@H]1CN([C@@H](C)CO)C(=O)c2cc(-c3cccc(F)c3)cnc2O[C@H]1CN(C)S(C)(=O)=O	6
C[C@@H]1CN([C@@H](C)CO)C(=O)c2cc(-c3ccc(C(=O)N(C)C)cc3)cnc2O[C@H]1CN(C)C(=O)c1cccnc1	-1
COc1cccc(-c2cnc3c(c2)C(=O)N([C@H](C)CO)C[C@H](C)[C@H](CN(C)Cc2ccc4c(c2)OCO4)O3)c1	6
COc1cccc(-c2cnc3c(c2)C(=O)N([C@H](C)CO)C[C@@H](C)[C@@H](CN(C)C(=O)CC2CC2)O3)c1	8
C[C@@H](O)C#Cc1ccc2c(c1)O[C@@H](CN(C)Cc1cncnc1)[C@@H](C)CN([C@@H](C)CO)S2(=O)=O	2
C[C@@H]1CN([C@H](C)CO)S(=O)(=O)c2ccc(C#C[C@@H](C)O)cc2O[C@@H]1CN(C)Cc1cncnc1	0
C[C@@H]1CN([C@@H](C)CO)C(=O)c2cc(-c3ccccc3)cnc2O[C@H]1CN(C)C(=O)Nc1ccc2c(c1)OCO2	-8
C[C@H](CO)N1C[C@H](C)[C@@H](CN(C)Cc2ccccn2)Oc2cc(-c3ccncc3)ccc2S1(=O)=O	-9
CCC(=O)Nc1ccc2c(c1)OC[C@@H](C)N(CCC(F)(F)F)C[C@H](C)[C@@H](OC)CN(C)C2=O	1
C[C@H](CO)N1C[C@H](C)[C@H](CN(C)S(C)(=O)=O)Oc2ncc(C#CC3(O)CCCC3)cc2C1=O	-7
C[C@@H]1CN([C@@H](C)CO)S(=O)(=O)c2ccc(C#Cc3ccccc3F)cc2O[C@H]1CN(C)C(=O)Cc1ccccc1	-2
C[C@H]1CN([C@@H](C)CO)S(=O)(=O)c2ccc(C#CCC3CCCC3)cc2O[C@@H]1CN(C)C(=O)c1ccccn1	-50
Cc1c(Cl)sn(-c2ccc(Cl)cc2)c1=O	70*
COCC(=O)Nc1ccc2c(c1)OC[C@@H](C)N(C(C)=O)C[C@@H](C)[C@H](OC)CN(C)C2=O	-3
C=CCc1ccccc1OCC(O)CN1CCN(CCN2C(=O)c3cccc4cccc(c34)C2=O)CC1 (stereo not given)	46*
C[C@H]1CN([C@@H](C)CO)S(=O)(=O)c2ccc(C#CCC3CCCC3)cc2O[C@H]1CN(C)C(=O)c1ccccn1	0
C[C@@H]1CN([C@@H](C)CO)C(=O)c2cc(/C=C/c3ccccc3)cnc2O[C@H]1CN(C)S(=O)(=O)c1ccccc1F	-6
COC(=O)c1c(C)oc(C)c1S(=O)(=O)NCC1CC1	-97
C[C@H](CO)N1C[C@H](C)[C@@H](CN(C)C(=O)Nc2ccccc2)Oc2ccc(NC(=O)Cc3ccccc3)cc2CC1=O	0
CC(C)NC(=O)Nc1ccc2c(c1)CC(=O)N([C@H](C)CO)C[C@@H](C)[C@@H](CN(C)Cc1ccc(Oc3ccccc3)cc1)O2	-97
COc1cccc(NS(=O)(=O)c2cc(C)sc2C)c1	-121
C=CCNC(=O)c1ccccc1NC(=O)c1ccc(Cl)c(S(=O)(=O)Nc2cc(C)ccc2C)c1	-102
C[C@H](CO)N1C[C@H](C)[C@H](CN(C)C(=O)Nc2ccc3c(c2)OCO3)Oc2ncc(-c3cccc(C(F)(F)F)c3)cc2C1=O	33*
COCC#Cc1ccc2c(c1)O[C@H](CN(C)C(=O)COC)[C@@H](C)CN([C@@H](C)CO)S2(=O)=O	1
CCCNC(=O)C[C@H]1CC[C@H]2[C@H](COc3ccc(NC(=O)Cc4cccs4)cc3C(=O)N2C)O1	-167
SMILES	miR122 inh
CCC(=O)Nc1ccc2c(c1)OC[C@@H](C)N(C(=O)c1ccccc1F)C[C@H](C)[C@@H](OC)CN(C)C2=O	-3
CCCNC(=O)N(C)C[C@@H]1Oc2cc(C#CCOC)ccc2S(=O)(=O)N([C@H](C)CO)C[C@@H]1C	1
C/C=C/c1ccc2c(c1)O[C@H](CN(C)Cc1ccccc1)[C@H](C)CN([C@H](C)CO)S2(=O)=O	-7
CNC[C@@H]1Oc2cc(C#C[C@@H](C)O)ccc2S(=O)(=O)N([C@H](C)CO)C[C@H]1C	5
C[C@H]1CN([C@@H](C)CO)C(=O)c2cc(-c3cccnc3)cnc2O[C@H]1CN(C)Cc1ccc(Oc2ccccc2)cc1	-3
COc1ccccc1-c1ccc2c(c1)O[C@@H](CN(C)C(=O)c1ccncc1)[C@H](C)CN([C@H](C)CO)S2(=O)=O	-1
Cc1cc(C)c(-n2nnnc2SCC(=O)c2cccs2)c(C)c1	-114
CC(=O)C[C@H]1c2cc(C(F)(F)F)ccc2S(=O)(=O)N1c1ccccc1	-99
Fc1ccc(-n2nnc(-c3nccs3)n2)cc1	-136
Cc1ccc(S(=O)(=O)Nc2ccc3c(c2)C(=O)N(C)[C@@H]2CC[C@H](CC(=O)NCCc4ccncc4)O[C@@H]2CO3)cc1	45*
COc1ccccc1C#Cc1ccc2c(c1)O[C@@H](CN(C)Cc1cncnc1)[C@H](C)CN([C@H](C)CO)S2(=O)=O	-37
N#CCc1c(C#N)c(N)nc(N2CCN(S(=O)(=O)c3ccccc3)CC2)c1C#N	36*
CCCNC(=O)N1[C@@H]2CN(C(=O)c3ccccc3)c3ccccc3[C@@H]2[C@@H]1CO	36*
C[C@@H]1CN([C@@H](C)CO)C(=O)c2cc(C#CC3(O)CCCC3)cnc2O[C@H]1CN(C)S(C)(=O)=O	-11
Cc1cnc(NC(=O)CN2CCN(c3ccccn3)CC2)s1	-177
Cc1cc(C)cc(NC(=O)c2ccc(CSc3nnc(C)s3)cc2)c1	34*
COc1ccccc1S(=O)(=O)N(C)C[C@H]1Oc2ncc(-c3ccc(C)cc3)cc2C(=O)N([C@@H](C)CO)C[C@@H]1C	-3
COc1cccc(C#Cc2ccc3c(c2)O[C@@H](CN(C)S(=O)(=O)c2ccccc2F)[C@H](C)CN([C@H](C)CO)S3(=O)=O)c1	0
CN1C(=O)c2cc(NC(=O)c3cccs3)ccc2OC[C@H]2O[C@@H](CC(=O)N3CCCCC3)CC[C@H]21	37*
CCC(=O)N(C)C[C@H]1Oc2cc(C#C[C@H](C)O)ccc2S(=O)(=O)N([C@H](C)CO)C[C@H]1C	2
Cc1ccc(NS(=O)(=O)c2ccc3c(c2)NC(=O)CCS3)cc1C	-92
O=C(NCC1CCCO1)C(c1cccs1)N(Cc1cccs1)C(=O)Cn1nnc(-c2cccs2)n1 (stereo not given)	-116
COc1ccc(-c2cnc3c(c2)C(=O)N([C@H](C)CO)C[C@H](C)[C@H](CN(C)C(=O)Nc2cccc4ccccc24)O3)cc1	4
C[C@@H]1CN([C@@H](C)CO)C(=O)c2cc(/C=C/c3ccccc3)cnc2O[C@H]1CN(C)C(=O)c1cccnc1	-2
COc1cccc(CC(=O)Nc2ccc(N3CCOCC3)c(S(=O)(=O)Nc3ccccc3OC)c2)c1	-129
SMILES	miR122 inh
C[C@@H]1CN([C@@H](C)CO)C(=O)c2cccc(NC(=O)Nc3ccccc3)c2O[C@H]1CN(C)Cc1ccc(C(F)(F)F)cc1	-115
COc1ccc(NS(=O)(=O)c2ccc3ccccc3c2)c2ncccc12	-104
N#C/C(=C\c1ccc(N2CCOCC2)o1)C(=O)NCC1CCCO1 (stereo not given)	36*
CCOc1cc(C)c(S(=O)(=O)NCCCn2ccnc2)cc1C	-93
CCCNC(=O)NC[C@@H]1[C@@H](c2ccc(C3=CCCCC3)cc2)[C@H](CO)N1C(C)=O	-114
CCOC(=O)c1ccc(NC(=O)c2ccc(CN3CCOCC3)cc2)cc1	38*
CO[C@H]1CN(C)C(=O)c2cc(NS(=O)(=O)c3ccccc3)ccc2OC[C@@H](C)N(C)C[C@@H]1C	-1
C[C@@H](O)C#Cc1ccc2c(c1)O[C@H](CN(C)C(=O)c1ccncc1)[C@@H](C)CN([C@@H](C)CO)S2(=O)=O	-10
